This is an account of results in PubChem BioAssay (NCATS).

Molecules are shown by their SMILES. Results filed as inconclusive are left out. Calls of active or inactive are those of the source. Calls come from the whole dose curve; as a rule, active = well fitted curve in the direction sought with a large enough effect; inconclusive = small, poorly fitted or top-dose-only effect, or another doubt; inactive = no such curve, though single readings can be large; an effect the other way counts as inactive or inconclusive.

Assay [1] relates to HEK293T. As to the kind of experiment: qHTS assay to identify novel small-molecules to repurpose for Merkel cell carcinoma treatment (AID 1296009). Note: nearly all actives have a fitted effect of over 60% in size. Note: potency is the fitted concentration of half-maximal effect. Particulars: MCC and control cell lines, CellTiter-Glo viability, 72 h; at 44.8 µM (top of the series) unless noted. In short, it runs like this:
(§1)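 72 hr, 37 degree celsius; NPC 8-pt / MIPE 11-pt dose response; compound pinned in DMSO; CellTiter-Glo, 10 min RT, luminescence; normalized to no-cell and DMSO controls.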
For orientation: qHTS replaces the single test concentration by a dilution series.

A further assay deals with MCC-13. Described as above. Particulars: MCC and control cell lines, CellTiter-Glo viability, 72 h; series mostly up to 46 µM. The gist of the method: as §1
In general terms: In ATP-based viability assays light output follows the ATP content of the culture.

A further assay relates to MCC-26. The description is as above. Particulars: MCC and control cell lines, CellTiter-Glo viability, 72 h; series mostly up to 46 µM. In short, it runs like this: as §1
In a further assay the test system is MKL-1. Described as above. Particulars: MCC and control cell lines, CellTiter-Glo viability, 72 h; series mostly up to 46 µM. The gist of the method:
as §1

In a further assay the test system is MKL-2. The assay is described as above. Particulars: MCC and control cell lines, CellTiter-Glo viability, 72 h; series mostly up to 46 µM. In short, it runs like this:
as §1

For the next assay, the system named is UISO. Described as above. Particulars: MCC and control cell lines, CellTiter-Glo viability, 72 h; series mostly up to 46 µM. The gist of the method:
as §1

In the next assay the test system is WaGa. The assay is described as above. Conditions: MCC and control cell lines, CellTiter-Glo viability, 72 h; series mostly up to 46 µM. The gist of the method:
as §1

Another assay has as its system C33A. As to the kind of experiment: Primary qHTS to identify gynecologic anti-cancer compounds using libraries of approved drugs and bioactive compounds (AID 1345084). Note: nearly all actives have a fitted effect of over 55% in size. Particulars: Gynecologic cancer cell panel viability, ATPlite luminescence, 48 h; series mostly up to 57.5 µM. In short, it runs like this: (§2)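 Measured: luminescence after ATPlite addition (15 min, RT). Exposure: 48 h, 37 C, 5% CO2.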

The next assay has as its system CASKI. Described as above. Particulars: Gynecologic cancer cell panel viability, ATPlite luminescence, 48 h; series mostly up to 57.5 µM. In short, it runs like this: as §2
The next assay relates to Es-2. Described as above. Particulars: Gynecologic cancer cell panel viability, ATPlite luminescence, 48 h; series mostly up to 57.5 µM. In short, it runs like this: as §2
A further assay concerns HeLa. The description is as above. Particulars: Gynecologic cancer cell panel viability, ATPlite luminescence, 48 h; series mostly up to 57.5 µM. The gist of the method: as §2
For assay [2], the system named is Hek293T. The assay is described as above. Particulars: Gynecologic cancer cell panel viability, ATPlite luminescence, 48 h, control line for the selectivity index; series mostly up to 57.5 µM. In short, it runs like this:
as §2

The next assay has as its system JEG-3. The assay is described as above. Conditions: Gynecologic cancer cell panel viability, ATPlite luminescence, 48 h; series mostly up to 57.5 µM. The gist of the method:
as §2

A further assay relates to OV90. The description is as above. Conditions: Gynecologic cancer cell panel viability, ATPlite luminescence, 48 h; series mostly up to 57.5 µM. The gist of the method:
as §2

In a further assay the test system is Tov-21-G. The assay is described as above. Particulars: Gynecologic cancer cell panel viability, ATPlite luminescence, 48 h; series mostly up to 57.5 µM. The gist of the method: as §2
For a further assay, the system named is Tov112D. Described as above. Particulars: Gynecologic cancer cell panel viability, ATPlite luminescence, 48 h; series mostly up to 57.5 µM. The gist of the method: as §2
The subject of another assay is NIH3T3. The assay can be described thus: qHTS assay to identify novel small-molecules to repurpose for Merkel cell carcinoma treatment (AID 1296009). Note: nearly all actives have a fitted effect of over 60% in size. Note: potency is the fitted concentration of half-maximal effect. Conditions: MCC and control cell lines, CellTiter-Glo viability, 72 h; series mostly up to 44.8 µM. The gist of the method: as §1
The test system of another assay is PA-1. The assay can be described thus: Primary qHTS to identify gynecologic anti-cancer compounds using libraries of approved drugs and bioactive compounds (AID 1345084). Note: nearly all actives have a fitted effect of over 55% in size. Particulars: Gynecologic cancer cell panel viability, ATPlite luminescence, 48 h; series mostly up to 57.5 µM. The gist of the method: as §2
A further assay has as its system SKOV3. The description is as above. Particulars: Gynecologic cancer cell panel viability, ATPlite luminescence, 48 h; series mostly up to 57.5 µM. In short, it runs like this:
as §2

The next assay concerns CAOV3. Described as above. Conditions: Gynecologic cancer cell panel viability, ATPlite luminescence, 48 h; series mostly up to 57.5 µM. The gist of the method:
as §2

Take `CCOC(=O)[C@H]1O[C@H]1C(=O)N[C@@H](CC(C)C)C(=O)NCCC(C)C`: in the assay on HEK293T [1], the compound was classed as inactive. Moreover, the Potency result in the assay with MCC-13, with MCC-26, with MKL-1, with MKL-2, in the assay on UISO and in the assay with WaGa was “inactive” each time.
For the compound `C[C@H](c1ccc(F)cc1CCCC(=O)O)N(c1cc(F)ccc1F)S(=O)(=O)c1ccc(Cl)cc1`, the compound was called inactive in the assay with HEK293T [1]. Besides, the Potency result with MCC-13, with MCC-26, in the assay with MKL-1, in the assay on MKL-2, in the assay with UISO and in the assay with WaGa was “inactive” throughout. The Potency result in the assay with C33A, with CASKI, in the assay on Es-2, in the assay on HeLa, with Hek293T [2] and in the assay with JEG-3 was “inactive” each time. Further, the Potency result with OV90, with Tov-21-G and in the assay on Tov112D was “inactive” each time.
For the compound `COc1cc(Nc2nc3ccccc3nc2NS(=O)(=O)c2ccc(NC(=O)c3ccc(C)c(OC)c3)cc2)cc(OC)c1`, the compound was classed as inactive in the assay on HEK293T [1]. For the same compound, the Potency result in the assay on MCC-13, in the assay on MCC-26, in the assay on MKL-1, with MKL-2, in the assay on NIH3T3 and with UISO was “inactive” throughout. The Potency result with WaGa, in the assay on C33A, with CASKI, with Es-2, in the assay on HeLa and in the assay on Hek293T [2] was “inactive” in each case. Also, the Potency result in the assay with JEG-3, in the assay with OV90, in the assay on PA-1, with SKOV3, with Tov-21-G and in the assay with Tov112D was “inactive” in each case.
Turning to `CC1=C(C(=O)Nc2cc3cn[nH]c3cc2F)C(c2ccc(C(F)(F)F)cc2)CC(=O)N1` (centres undefined), in the assay with HEK293T [1], the call was inactive. Moreover, the Potency entry with MKL-1, in the assay on MKL-2, with UISO, in the assay on C33A, in the assay on CAOV3 and with CASKI was “inactive” each time. In addition, the Potency entry with Es-2, in the assay with HeLa, in the assay with Hek293T [2], in the assay on JEG-3, with OV90 and in the assay with PA-1 was “inactive” each time. Moreover, the Potency result in the assay on SKOV3, in the assay with Tov-21-G and in the assay on Tov112D was “inactive” each time.
With `O=C(O)CCNc1cc(N2CCc3ccccc3CC2)nc(-c2ccccn2)n1`, in the assay with HEK293T [1], the call was inactive. The Potency entry in the assay with MCC-13, in the assay on MCC-26, in the assay on MKL-1, in the assay on C33A, with CAOV3 and in the assay with CASKI was “inactive” in each case. Further, the Potency entry in the assay on Es-2, with HeLa, with Hek293T [2], in the assay with JEG-3, in the assay with OV90 and in the assay on PA-1 was “inactive” each time. Besides, the Potency result in the assay with SKOV3, in the assay with Tov-21-G and in the assay on Tov112D was “inactive” throughout. Moreover, the Potency in the assay with UISO is 14.8 µM (active).
Turning to `O=C1C(CCC(O)c2ccc(F)cc2)C(c2ccc(O)cc2)N1c1ccc(F)cc1` (centres undefined), in the assay with HEK293T [1], the compound was classed as inactive. In addition, the Potency entry in the assay on MCC-13, with MCC-26, with MKL-1, in the assay with MKL-2, in the assay on UISO and with WaGa was “inactive” each time.
As to `CCOC(=O)[C@H](CCc1ccccc1)N[C@@H](C)C(=O)N1CCCC1C(=O)O` (some centres undefined), the result in the assay with HEK293T [1] was inactive. Also, the Potency entry with MCC-13, with MCC-26, in the assay on MKL-1, with MKL-2, with NIH3T3 and in the assay with UISO was “inactive” in each case. Further, the Potency entry in the assay with WaGa was “inactive”.
For `O=C(O)C1=NC(C(=O)O)CC(C=CN2c3cc(O)c(OC4OC(CO)C(O)C(O)C4O)cc3CC2C(=O)O)=C1` (centres undefined), the compound was called inactive in the assay with HEK293T [1]. For the same compound, the Potency result in the assay with MCC-13, in the assay with MCC-26, in the assay with MKL-1, in the assay with MKL-2, in the assay on UISO and in the assay on WaGa was “inactive” in each case.
Regarding `C[C@@H](O)[C@H]1C(=O)N2C(C(=O)OCOC(=O)C(C)(C)C)=C(SC3CN(C4=NCCS4)C3)[C@H](C)[C@H]12`, the result with HEK293T [1] was inactive. Also, the Potency result with MCC-13, in the assay on MCC-26, in the assay with MKL-1, in the assay with NIH3T3, with UISO and in the assay on WaGa was “inactive” in each case.
In the case of `Cc1cnc(-c2cc(N3CCN(C(=O)CCS(C)(=O)=O)CC3)ncc2Cl)c(C)c1`, in the assay on HEK293T [1], the outcome was inactive. In addition, the Potency result in the assay with MCC-13, with MCC-26, with MKL-1, with MKL-2, in the assay on NIH3T3 and in the assay with UISO was “inactive” in each case. The Potency result in the assay with WaGa, with C33A, in the assay on CAOV3, with CASKI, in the assay on Es-2 and with HeLa was “inactive” in each case. In addition, the Potency entry with Hek293T [2], in the assay with JEG-3, with OV90, with PA-1, with SKOV3 and with Tov-21-G was “inactive” each time. The Potency result in the assay on Tov112D was “inactive”.
Take `CC1CNc2c(cccc2S(=O)(=O)N[C@@H](CCCN=C(N)N)C(=O)N2CC[C@@H](C)C[C@@H]2C(=O)O)C1` (some centres undefined): the call in the assay with HEK293T [1] was inactive. Further, the Potency result with MCC-13 and in the assay on UISO was “inactive” each time. In addition, the Potency in the assay with MKL-1 was 16.6 µM (active); in the assay with MKL-2, 3.72 µM (active); in the assay with WaGa it was 4.69 µM (active).
On to `NS(=O)(=O)c1cc(Cl)c(Cl)c(S(N)(=O)=O)c1`, for which the outcome in the assay with HEK293T [1] was inactive. Besides, the Potency result in the assay on MCC-13, with MCC-26, with MKL-1, with MKL-2, with UISO and in the assay on WaGa was “inactive” each time. Further, the Potency result in the assay on C33A, in the assay on CAOV3, in the assay with CASKI, in the assay on Es-2, with HeLa and with Hek293T [2] was “inactive” in each case. Also, the Potency result in the assay with JEG-3, with OV90, in the assay on PA-1, in the assay on SKOV3, with Tov-21-G and in the assay on Tov112D was “inactive” throughout.
On to `COc1ccnc(CS(=O)c2nc3ccc(OC(F)F)cc3[nH]2)c1OC` (centres undefined), for which the compound was classed as inactive with HEK293T [1]. In addition, the Potency entry in the assay on MCC-13, in the assay on MCC-26, with MKL-1, in the assay on NIH3T3, in the assay on UISO and in the assay on WaGa was “inactive” each time. Also, the Potency entry in the assay on C33A, in the assay with CAOV3, in the assay on CASKI, in the assay on Es-2, with HeLa and in the assay on Hek293T [2] was “inactive” throughout. Also, the Potency result in the assay with JEG-3, with PA-1, in the assay on SKOV3, with Tov-21-G and with Tov112D was “inactive” in each case.
On to `Cc1ccc2c(=O)c3cccc(CC(=O)O)c3oc2c1C`, for which the compound was classed as inactive in the assay on HEK293T [1]. For the same compound, the Potency entry in the assay with MCC-13, in the assay on MCC-26, with MKL-1, in the assay on MKL-2, in the assay with NIH3T3 and with UISO was “inactive” in each case. In addition, the Potency result in the assay on WaGa was “inactive”.
Consider `CCN1C[C@H](C)n2c(c(O)c3c(=O)n(Cc4ccc(F)c(Cl)c4)nc(C(=O)NC)c32)C1=O`, for which the compound was called inactive with HEK293T [1]. The Potency result in the assay on MCC-13, in the assay with MCC-26, in the assay on MKL-1, in the assay with MKL-2, with UISO and with WaGa was “inactive” each time. For the same compound, the Potency entry in the assay with C33A, in the assay on CAOV3, with CASKI, in the assay on Es-2, in the assay on HeLa and in the assay with Hek293T [2] was “inactive” throughout. Moreover, the Potency entry with JEG-3, with OV90, with PA-1, in the assay on SKOV3, in the assay on Tov-21-G and in the assay on Tov112D was “inactive” each time.
